# Laboratory results: PubChem BioAssay (NCI)
# About 83,000 compounds went through this panel and 20% of them were active in at least one assay; those are over-represented in the sample as a whole.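 Interpretation: 100, growth as untreated; towards 0, rising growth inhibition; 0, no net growth; 0 to -100, cell death. Compounds scoring below 10 were considered active.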 A number with no mark means an inactive call. Activity calls are given as the source filed them.
# Columns and labels:
# Test in all cases: NCI-60 one-dose screen, 48 h (100 = growth as untreated, 0 = no growth, -100 = all killed)
# Details in all cases: 10 µM unless noted
# HCT-15 colon = tested on: HCT-15 colon
# HT29 colon = tested on: HT29 colon
# SNB-75 CNS = tested on: SNB-75 CNS
# SNB-19 CNS = tested on: SNB-19 CNS
# U251 CNS = tested on: U251 CNS
# PC-3 prostate = tested on: PC-3 prostate
# SK-MEL-5 melanoma = tested on: SK-MEL-5 melanoma
# UACC-62 melanoma = tested on: UACC-62 melanoma
# LOX IMVI melanoma = tested on: LOX IMVI melanoma
# SK-MEL-28 melanoma = tested on: SK-MEL-28 melanoma
Structure (SMILES),growth (HCT-15 colon),growth (HT29 colon),growth (SNB-75 CNS),growth (SNB-19 CNS),growth (U251 CNS),growth (PC-3 prostate),growth (SK-MEL-5 melanoma),growth (UACC-62 melanoma),growth (LOX IMVI melanoma),growth (SK-MEL-28 melanoma)
CCCCCCCCCCCCCCCC1=NCC[N+]1(CCO)CCO,31.9%,12.4%,46.9%,97.6%,39.4%,32.1%,89.6%,76.2%,5.42% (active),115%
Cc1cccc(C(=O)O)n1,99.4%,112%,103%,97.6%,105%,117%,98.3%,101%,101%,123%
N#Cc1c(N)c(C(=O)c2ccc3c(c2)OCCO3)n2c1CCCC2,20.9%,5.44% (active),-1.33% (active),53.7%,15.4%,23%,22.8%,38%,32.2%,44%
COc1cccc(/C=N/N=C(N)N)c1,100%,100%,89.9%,101%,103%,97.2%,98.1%,81.8%,106%,106%
CC(=O)OC1Oc2ccccc2-c2oc3nc(=N)n(C)c-3cc21 (stereo not given),104%,109%,112%,106%,113%,97.4%,108%,106%,103%,122%
CC(COC(=O)c1ccccc1)N1CC2CCC(C1)O2 (stereo not given),99.7%,107%,93.7%,102%,98.7%,91.6%,101%,100%,98%,104%
CC(C)CC(NC(=O)OCC1c2ccccc2-c2ccccc21)C(=O)O (stereo not given),105%,112%,90.3%,99.1%,97.6%,104%,101%,104%,103%,105%
Nc1nc2c(c3ncccc13)C(c1ccccc1)Cc1ncccc1-2 (stereo not given),46.1%,56.9%,71.2%,91.8%,72.2%,73.9%,53.1%,59.4%,70.9%,83.5%
O=C(N=Nc1c(Cl)c(O)c2ccccc2c1O)C(=O)Nc1cccc(C(F)(F)F)c1,68.9%,73.6%,31.3%,92.6%,74.6%,58.2%,72.4%,83.2%,14.7%,101%
COc1cc(NCCCCC(C)N)c2nccc(C)c2c1 (stereo not given),93.9%,76.3%,72%,94.6%,93%,66%,87.7%,91.1%,92.7%,99.3%
O=c1[nH]c2ccccc2n2cc3cccnc3c12,70.2%,42.3%,86.2%,71%,76.6%,84.7%,73.2%,53%,65.6%,107%
O=C(Oc1c(Cl)c(Cl)c(Cl)c(Cl)c1Cl)C1CCCN1C(=O)OCc1ccccc1 (stereo not given),15.4%,89.1%,36.4%,26.2%,18.3%,10.7%,76.2%,75.2%,64.8%,99%
Fc1[nH]nc2ccc([C@@H]3Nc4ccc5[nH]ncc5c4[C@H]4C5CCC(C5)[C@@H]34)cc12 (stereo not given in full),34.5%,8.7% (active),-14.8% (active),36.6%,25.8%,27.8%,25.7%,27.5%,48.3%,54.8%
OC(c1cc2cc(Cl)ccc2c2cc(C(F)(F)F)ccc12)C1CCCCN1 (stereo not given),-61.7% (active),-87.3% (active),-90% (active),-68.6% (active),-93.4% (active),-83.1% (active),-24.9% (active),-72.7% (active),-39.8% (active),-90.5% (active)
O=C(c1ccc(C(F)(F)F)c(Cl)c1)N(Cc1ccc(Cl)cc1)c1ccc(-c2cc(C(F)(F)F)[nH]n2)c(O)c1,7.04% (active),5.34% (active),10.3%,26.2%,4.18% (active),11.2%,-42.9% (active),14.5%,4.7% (active),30.8%
COc1ccc(-c2nc3ccc(Cc4ccc5nc(-c6ccc(OC)cc6)[nH]c5c4)cc3[nH]2)cc1,77.1%,44.2%,92.9%,49%,16.9%,43.3%,13.5%,38.2%,15.7%,82.3%
COc1ccc(/C(=C\c2ccc3c(c2)OCO3)C(=O)Nc2nc3ccc(F)cc3s2)cc1OC,108%,95.3%,90.9%,109%,96.2%,88.2%,104%,108%,101%,102%
O=C(Nc1ccc(Oc2ccc(NC(=O)Nc3ccccc3Cl)cc2)cc1)Nc1ccccc1Cl,38.9%,45.9%,58.2%,115%,24.6%,1.99% (active),62.5%,45.9%,48.5%,-17.7% (active)
COc1ccc2nc(C)cc(Nc3ccccc3O)c2c1,32.8%,18.9%,-93.2% (active),26%,-27.5% (active),47.1%,72.9%,56.5%,2.48% (active),33.4%
[Ag].[Ag].[NH-]S(=O)(=O)c1ccc(N=Nc2cc(N=Nc3ccc(S([NH-])(=O)=O)cc3)c3c(NC(=O)C(Cl)Cl)cccc3c2OC(=O)C(Cl)Cl)cc1.[c-]1nccs1.[c-]1nccs1,79%,76.2%,51.3%,80.7%,75.2%,48.2%,35.6%,91.8%,78.7%,89.1%
Cc1ccc(Nc2nc(NCCO)c3ccccc3n2)cc1C,15.6%,12.9%,39.6%,57%,15.1%,35.7%,-18.6% (active),35.7%,8.62% (active),52.5%
O=C1C2=C(C(=O)c3c(O)ccc(O)c31)N(c1ccc(N3CCOCC3)nc1)Cc1ccccc1O2,-77.4% (active),-47.7% (active),-19.8% (active),12.2%,0.735% (active),1.08% (active),-75% (active),-66.7% (active),-66.8% (active),-77% (active)
COc1ccc(Nc2ncccc2C(=O)NCc2cn(Cc3cc(OC)cc(OC)c3)nn2)cc1,104%,97.8%,81.7%,106%,98.6%,90.9%,97.6%,97.1%,96.5%,113%
Fc1ccc2nc(-c3ccc(-c4noc(-c5ccc(Cl)cc5)n4)cc3)[nH]c2c1,109%,103%,110%,110%,103%,102%,104%,113%,104%,128%
COc1ccc(/C(=C\c2cc(OC)c(OC)c(OC)c2)C(=O)N2CCCNCC2)cc1,103%,106%,88.7%,100%,109%,91.8%,99.7%,105%,103%,111%
COC(=O)c1cc2oc(/C=N/NC(=O)c3cc4oc(-c5cccc(C(F)(F)F)c5)cc4[nH]3)cc2n1Cc1ccccc1,98.1%,104%,84.4%,112%,101%,90.3%,108%,83.4%,97.6%,113%
COc1cc(-c2csc(NC(=O)Nc3cccc(C(F)(F)F)c3)n2)cc(OC)c1OC,30.9%,62.6%,62.4%,46.1%,34.1%,18.6%,28.7%,40%,62.3%,72.8%
